An excerpt weighted towards active compounds, which were near 0.68% of everything screened.
RE007 growth inh = less growth of the S. pombe RE007 Vpr strain; S. pombe RE007 Vpr strain, BacTiter-Glo ATP luminescence, 24 h; Potency, µM (titrated, usually from 92.2 µM), for inactives: at the top dose activity change, negative = less growth, usual class: inhibitors; hit rate 0.21% among 360,000; active means well fitted falling curve with a large enough effect; inconclusive means small, poorly fitted or top-dose-only effect; inactive means no such curve, though single readings can be large or run the other way; further: nearly all actives have a fitted effect of over 50% in size
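Fission yeast RE007 carrying one integrated HIV-1 vpr copy, seeded at OD 0.01 in PMG+AL medium with 23 nL pinned compound. Grown 24 h at 30 degrees; viability read by BacTiter-Glo luminescence after 5 min.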
LmPK inhibitor = blocks Leishmania mexicana pyruvate kinase activity | Q27686 | purified LmPK, Kinase-Glo ATP luminescence, 1 h | Potency, µM (doses to about 57.5 µM), for the others: top-dose activity change, negative = inhibition, actives largely listed as inhibitors | hit rate 0.37% among 290,000 | AID 1721
Target sequence (Q27686 whole entry, looked up): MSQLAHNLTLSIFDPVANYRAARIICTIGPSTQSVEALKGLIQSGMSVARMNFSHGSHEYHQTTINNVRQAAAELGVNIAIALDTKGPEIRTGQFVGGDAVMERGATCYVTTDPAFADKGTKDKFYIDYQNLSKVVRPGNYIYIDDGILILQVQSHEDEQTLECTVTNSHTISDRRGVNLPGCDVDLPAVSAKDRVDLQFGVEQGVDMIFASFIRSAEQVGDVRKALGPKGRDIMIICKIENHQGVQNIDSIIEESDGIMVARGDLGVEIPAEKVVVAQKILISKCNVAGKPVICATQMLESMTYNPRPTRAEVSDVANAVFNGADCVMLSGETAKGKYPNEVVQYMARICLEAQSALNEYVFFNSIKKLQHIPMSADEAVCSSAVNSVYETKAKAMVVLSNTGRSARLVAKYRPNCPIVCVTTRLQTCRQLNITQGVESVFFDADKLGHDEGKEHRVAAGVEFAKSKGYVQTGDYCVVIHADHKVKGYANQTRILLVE
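Purified LmPK (0.1 nM) converted ADP (0.1 mM) to ATP with PEP (0.5 mM) in imidazole buffer pH 7.2 with KCl and MgCl2, 1 h at room temperature. ATP was read by Kinase-Glo luminescence; data normalized to uninhibited and no-enzyme controls.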
AMA1-RON2 inh = disrupts binding of P. falciparum AMA1 to RON2. AlphaScreen AMA1-biotinylated RON2 peptide binding. hit rate 0.2% among 360,000. AID 720542. Potency, µM (highest dose often 58.2 µM), without a hit: at the top dose activity change, negative = inhibition, hits mostly inhibitors;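 further: 0% = vehicle wells and -100% = peptide control; nearly all actives have a fitted effect of over 45% in size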
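AMA1 (3D7) with his tag at 25 nM final met compounds first, then biotinylated RON2 peptide at 25 nM; detection used donor plus acceptor beads, 10 µg/mL apiece, read by AlphaScreen after 30 min at room temperature.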
Tb PYK inh = inhibitors of Trypanosoma brucei pyruvate kinase; Potency, µM (titrated, usually from 76.8 µM), without a hit: at the highest dose activity, negative = inhibition, usual class: inhibitors; TbPYK enzyme, Kinase-Glo Plus ATP luminescence, 45 min; AID 624173; Q57TT1; hit rate 0.12% among 410,000; further: nearly all actives have a fitted effect of over 50% in size
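T. brucei PYK with substrate was exposed to pin-transferred compounds across a concentration series, then started with 130 uM ADP (final). After 45 min at room temperature, Kinase-Glo Plus luminescence was read, normalized and curve-fitted.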
* marks the source's active call; other numbers are inactive results; u = inconclusive; x = no result shown; [ ] = another dose, or the depositor's remark. Unless noted, the call rests on the fitted dose curve; in most records, active means well fitted curve in the direction sought with a large enough effect; inconclusive means small, poorly fitted or top-dose-only effect, or another doubt; inactive means no such curve, though single readings can be large; an effect the other way counts as inactive or inconclusive. Unless noted, on the % scale 0 is the no-effect control and ±100 the full control effect; potency means the concentration at half of the fitted maximal effect.

SMILES	RE007 growth inh	LmPK inhibitor	AMA1-RON2 inh	Tb PYK inh
O=C(c1ccc2c3n(nc2c1)-c1ccccc1CO3)N1CCCCC1	u	6.3µM*	-4%	u
O=C(Nc1cc(Cl)ccc1Cl)c1ccco1	-5%	6%	0%	3%
N=c1oc2cc(O)ccc2cc1C(=O)Nc1ccccn1	x	-8%	x	x
Cc1cccc(/C(N)=N/OC(=O)c2cccnc2)c1	-15%	22µM*	12%	2%
[Cl][Pt][Cl]	x	x	x	10µM*
O=c1c2cc(F)ccc2sn1-c1ccccc1Cl	u	x	-9%	11µM*
Cc1ccc(-n2c(CCc3ccccc3)n[nH]c2=S)cc1C	10%	14µM*	61%	u
Cc1ccc(C)c(S(=O)(=O)/N=C2\C=C(NS(=O)(=O)c3ccccc3)C(=O)c3ccccc32)c1	-8%	-4%	-22%	-1%
c1ccc(Nc2ccc(Nc3ccccc3)cc2)cc1	-17%	x	16µM*	2%
C(=NNc1ccc2ccccc2n1)c1ccccn1	28µM*	x	-21%	-16%
O=C(CCSc1ccccn1)c1ccccc1	25µM*	-22%	58%	-9%
C=CCSc1nnc2c(n1)OC(c1ccco1)Nc1ccccc1-2 (stereo not given)	4%	-3%	3%	3%
Cc1ccsc1/C=N/NC(=O)CNC(=O)c1ccc(S(=O)(=O)N2CCOCC2)cc1	-2%	0%	-1%	-4%
Cc1ccc(-n2sc3cc(F)ccc3c2=O)c(C)c1	11µM*	x	0%	10µM*
COc1ccc(-n2c(COc3ccccc3)n[nH]c2=S)cc1	17%	5%	93%	11µM*
CC1=C(c2ccc(Cl)cc2)S(=O)(=O)N=C1N1CCN(c2cccc(C)c2C)CC1	x	x	x	0%
O=C1C=CC2=C3c4cc(O)c(O)cc4CC3(O)COC2=C1O (stereo not given)	-15%	x	2.8µM*	u
COc1ccc(S(=O)(=O)/N=C2\C=C(Nc3ccc(O)cc3)C(=O)c3ccccc32)cc1	-21%	-21%	18µM*	-27%
CCOC(=O)c1cnc(-n2[nH]c(C)cc2=O)[nH]c1=O	-5%	-9%	1.6µM*	-9%
COC(=O)c1cccc(-n2sc3ccccc3c2=O)c1	u	x	22%	6.3µM*
Cn1c(C2CCCCC2)nc2c1c(=O)[nH]c(=O)n2Cc1ccccc1	8%	2%	-4%	1%
Cc1cc(C)c(S(=O)(=O)/N=C2/C=C(Sc3ncn[nH]3)C(=O)c3ccccc32)cc1C	u	7.9µM*	-26%	5.6µM*
Clc1ccc(-c2cn3c(n2)-c2ccccc2C3)cc1Cl	2%	25µM*	-7%	-2%
Nc1cc(=O)[nH]c(SCCOc2ccccc2)n1	-2%	-4%	-2%	-17%
COc1cc(/C=C2\SC(=S)N(NS(=O)(=O)c3ccc(C)cc3)C2=O)ccc1O	-9%	-9%	-9%	-13%
SMILES	RE007 growth inh	LmPK inhibitor	AMA1-RON2 inh	Tb PYK inh
CN1CCC(O)(c2ccc(F)cc2)C(C(=O)c2ccc(F)cc2)C1 (stereo not given)	x	x	x	1%
CC(C)(C)OC(=O)NCC12C=CC(O1)C1C(=O)N(Cc3ccccc3)C(=O)C12 (stereo not given)	45µM*	-3%	1%	-2%
O=c1c2ccccc2nc(SCc2cccc(F)c2)n1Cc1ccco1	-8%	-5%	6%	-11%
Cc1ccc(S(=O)(=O)CCC(=O)c2cccc([N+](=O)[O-])c2)cc1	5.6µM*	2%	0%	u
COc1ccc(C(=O)NC2(C(F)(F)F)C(=O)NC(C)=C2C#N)cc1 (stereo not given)	x	x	x	0%
Nc1ccc(S(=O)(=O)NNC(=O)C(=O)NNc2ccccn2)cc1	-1%	0%	45%	-1%
Cc1cc(N2CCOCC2)c(F)cc1C(=O)c1ccccc1	13µM*	3%	5%	0%
CC1CCCN(C(=O)c2cccc(S(=O)(=O)N3CCCC3)c2)C1 (stereo not given)	-5%	x	4%	1%
COc1ccc(-n2c(Cn3nc(C(F)(F)F)cc3C)n[nH]c2=S)cc1	6%	-9%	77%	3.2µM*
COc1cccc(-n2c(Cn3nc(C(F)(F)F)cc3C)n[nH]c2=S)c1	x	-6%	32%	4µM*
O=C1C=CC(=O)N1c1ccc(Nc2ccccc2)cc1	11µM*	x	0%	u
O=c1c2ccccc2sn1-c1ccc(F)cc1	5.6µM*	x	4%	8.9µM*
Cc1ccnc(NC(=O)c2c(O)c3ccccc3n(C)c2=O)c1	x	3%	x	x
O=C(Nc1ccc(Cl)cc1)c1cc(S(=O)(=O)Nc2ccccn2)ccc1Cl	-18%	0%	34%	1%
NC(=O)c1ccccc1NS(=O)(=O)Cc1ccccc1	12%	9%	5%	-5%
COc1cc(NC(C)=O)c2ncccc2c1NC(C)=O	12%	-1%	-7%	-12%
Oc1ccccc1/C=N/Nc1nccnc1Cl	u	16µM*	-5%	-8%
N#Cc1c(NC(=O)CCC(=O)O)sc2c1CCCCC2	0%	11%	-1%	35µM*
Cc1ccc(-n2[nH]c(C)c(C=Nc3cc(C)ccn3)c2=O)cc1	28µM*	-20%	-8%	5%
Cc1onc(-c2ccccc2)c1-c1nc2ccccc2c(=O)o1	2%	-9%	-1%	-11%
Cc1ccc(CNc2nc3ccccc3n2C)cc1	-2%	-12%	-2%	-17%
Cc1cccc(NS(=O)(=O)Cc2ccccc2)c1C	-17%	0%	2%	-6%
CCOC(=O)C(Cc1ccccc1)NC(=O)Cn1nnc(-c2ccc(SC)cc2)n1 (stereo not given)	10%	-5%	-6%	2%
CC(=O)Nc1cccc(NC(=O)CSc2ccc3nnc(CCNC(=O)c4ccccc4)n3n2)c1	-7%	4%[11.5 µM]	0%	4%
Oc1c(Cl)cc(Cl)cc1CN1CCN(Cc2ccccc2)CC1	6%	-2%	-19%	-13%
SMILES	RE007 growth inh	LmPK inhibitor	AMA1-RON2 inh	Tb PYK inh
CN1CCN(S(=O)(=O)c2cccc(C(=O)N(Cc3nnc(-c4ccc(Cl)cc4)o3)C3CC3)c2)CC1	-15%	x	-19%	4%
CNC(=O)COC(=O)c1ccc(-c2nc3ccccc3s2)s1	-14%	14µM*	-5%	-27%
O=C(CC1OC(=O)c2ccccc21)Nc1ccccc1N1CCOCC1 (stereo not given)	-13%	3%	-2%	4%
O=[N+]([O-])c1cc(/C=N/N2CCCCC2)ccc1Cl	-1%	0%	u	-4%
Cc1ccc(-n2c(Cn3nc(C(F)(F)F)cc3C)n[nH]c2=S)cc1	5%	-21%	35%	10µM*
S=c1[nH]nc(CSCc2ccccc2Cl)n1-c1ccccc1	6%[3.69 µM]	13µM*	-6%	x
CC(C)(C)OC(=O)NCC1CCN(S(=O)(=O)Cc2ccccc2)CC1	14%	4%	-2%	-5%
C=C(CCC(=O)c1ccccc1)C(=O)c1ccccc1	32µM*	-1%	-8%[2.32 µM]	-11%
Cc1ccc(-c2nnc(Nc3ccccc3)o2)cc1	u	14µM*	-1%	-14%
O=C(Nc1nccs1)c1cc2c(s1)CCCCC2	32µM*	14µM*	-9%	-22%
O=C(Nc1cccc(Cl)c1)Nc1cnccn1	-10%	-8%	-10%	6%
